Measurements published in the supplement of paper PMC6897291.

Columns and labels:
[1] = system: U-2932; experiment: growth inhibition by drug alone (1 - RLU/untreated control) (fraction); higher = stronger inhibition; settings: 177Lu-lilotomab satetraxetan 0 ug/ml
How it was run: (§1)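 With or without 18 h pretreatment by a radiolabelled anti-CD37 antibody conjugate (~600 MBq/mg; 0.5 µg/ml RIVA, 1 µg/ml U-2932), RIVA and U-2932 cells were washed and plated at 3,000 cells/well. Pre-printed compound doses were 10/100 nM for RIVA and 10/1,000 nM for U-2932. Growth inhibition uses RealTime-Glo RLU relative to the untreated no-drug wells. The calculation is 1 − RLU/mean of 48 such wells per plate, with reads daily from day 3 after 1 h at 37°C.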

[2] = system: RIVA; experiment: as above; settings: 177Lu-lilotomab satetraxetan 0 ug/ml
How it was run: as §1

[3] = system: U-2932; experiment: growth inhibition by drug plus 177Lu-lilotomab satetraxetan (1 - RLU/untreated control) (fraction); higher = stronger inhibition; settings: 177Lu-lilotomab satetraxetan 1 ug/ml
How it was run: as §1

[4] = system: RIVA; experiment: as above; settings: 177Lu-lilotomab satetraxetan 0.5 ug/ml
How it was run: as §1

SMILES	growth inhibition by drug alone ([1]; 10 nM, time (day): 3)	growth inhibition by drug alone ([1]; 10 nM, time (day): 4)	growth inhibition by drug alone ([1]; 10 nM, time (day): 5)	growth inhibition by drug alone ([1]; 10 nM, time (day): 6)	growth inhibition by drug alone ([1]; 1000 nM, time (day): 3)	growth inhibition by drug alone ([1]; 1000 nM, time (day): 4)	growth inhibition by drug alone ([1]; 1000 nM, time (day): 5)	growth inhibition by drug alone ([1]; 1000 nM, time (day): 6)	growth inhibition by drug alone ([2]; 10 nM, time (day): 3)	growth inhibition by drug alone ([2]; 10 nM, time (day): 4)	growth inhibition by drug alone ([2]; 10 nM, time (day): 5)	growth inhibition by drug alone ([2]; 10 nM, time (day): 6)	growth inhibition by drug alone ([2]; 100 nM, time (day): 3)	growth inhibition by drug alone ([2]; 100 nM, time (day): 4)	growth inhibition by drug alone ([2]; 100 nM, time (day): 5)	growth inhibition by drug alone ([2]; 100 nM, time (day): 6)	growth inhibition by drug plus 177Lu-lilotomab satetraxetan ([3]; 10 nM, time (day): 3)	growth inhibition by drug plus 177Lu-lilotomab satetraxetan ([3]; 10 nM, time (day): 4)	growth inhibition by drug plus 177Lu-lilotomab satetraxetan ([3]; 10 nM, time (day): 5)	growth inhibition by drug plus 177Lu-lilotomab satetraxetan ([3]; 10 nM, time (day): 6)	growth inhibition by drug plus 177Lu-lilotomab satetraxetan ([3]; 1000 nM, time (day): 3)	growth inhibition by drug plus 177Lu-lilotomab satetraxetan ([3]; 1000 nM, time (day): 4)	growth inhibition by drug plus 177Lu-lilotomab satetraxetan ([3]; 1000 nM, time (day): 5)	growth inhibition by drug plus 177Lu-lilotomab satetraxetan ([3]; 1000 nM, time (day): 6)	growth inhibition by drug plus 177Lu-lilotomab satetraxetan ([4]; 10 nM, time (day): 3)	growth inhibition by drug plus 177Lu-lilotomab satetraxetan ([4]; 10 nM, time (day): 4)	growth inhibition by drug plus 177Lu-lilotomab satetraxetan ([4]; 10 nM, time (day): 5)	growth inhibition by drug plus 177Lu-lilotomab satetraxetan ([4]; 10 nM, time (day): 6)	growth inhibition by drug plus 177Lu-lilotomab satetraxetan ([4]; 100 nM, time (day): 3)	growth inhibition by drug plus 177Lu-lilotomab satetraxetan ([4]; 100 nM, time (day): 4)	growth inhibition by drug plus 177Lu-lilotomab satetraxetan ([4]; 100 nM, time (day): 5)	growth inhibition by drug plus 177Lu-lilotomab satetraxetan ([4]; 100 nM, time (day): 6)
CCN(CC)CCOc1ccc(Nc2ncc3cc(-c4c(Cl)cccc4Cl)c(=O)n(C)c3n2)cc1	0.107	0.071	0.00536	-0.00834	0.719	0.785	0.78	0.774	-0.00347	0.00881	-0.0667	-0.267	0.458	0.461	0.386	0.22	0.0115	0.0427	0.0614	0.118	0.958	0.972	0.981	0.984	0.458	0.527	0.536	0.546	0.495	0.473	0.405	0.287
COc1cc2ncnc(Nc3ccc(Oc4ccccc4)cc3)c2cc1OC	0.0897	0.0909	0.0445	-0.0326	0.038	0.0615	0.0344	0.0553	0.00348	0.0579	-0.00953	-0.188	-0.0251	0.00379	-0.0229	-0.143	0.0456	0.0896	0.111	0.169	-0.11	0.0137	0.0447	0.175	0.521	0.598	0.605	0.616	0.526	0.567	0.556	0.521
CN1C(=O)C(Cc2c[nH]c3ccccc23)NC1=S (stereo not drawn) [Necrostatin-1]	0.00216	-0.00946	-0.022	-0.0551	-0.0606	-0.0746	-0.132	-0.0624	-0.0747	-0.159	-0.218	-0.441	-0.34	-0.362	-0.408	-0.562	-0.059	-0.0156	0.00349	0.0946	-0.0506	0.00685	0.0586	0.224	0.451	0.501	0.519	0.523	0.368	0.476	0.476	0.476
Cn1cnc2c(F)c(Nc3ccc(Br)cc3Cl)c(C(=O)NOCCO)cc21 [AZD6244 (Selumetinib)]	0.124	0.0689	-0.0711	0.0468	0.116	0.112	-0.011	0.127	0.0177	-0.0269	-0.137	-0.558	-0.313	-0.239	-0.319	-0.531	-0.00544	0.0596	0.0509	0.056	0.15	0.192	0.203	0.285	0.452	0.491	0.497	0.504	0.277	0.359	0.316	0.307
